# DUSP3 inh: blocks human VHR1 dual specificity phosphatase; P51452; recombinant VHR phosphatase, pNPP absorbance; inhibition, % at 13.3 µM; hit rate 0.52% among 290,000; AID 1654; in the data active = inhibition above about 50%
# RecA splice inh: Mtb RecA intein splicing inhibition; P9WHJ3; cell-free RecA intein splicing, fluorescence; inhibition, % (no concentration beside the values); hit rate 0.75% among 290,000; in the data active = inhibition above about 30%
# Mtb FBA inh: inhibits M. tuberculosis FBA enzyme | P9WQA3 | purified M. tuberculosis FBA, fluorescence read-out | inhibition, % at 1 µM | hit rate 2.3% among 360,000; in the data active = inhibition above about 27%
# CCHFV vOTU inh: blocks the CCHF virus ovarian tumor domain protease | hit rate 0.55% among 370,000 | inhibition, % at 11.5 µM | AID 651958 | CCHFV vOTU protease, Pep-AMC fluorescence
# GDH-TPI counter: counter-screen for M. tuberculosis FBA inhibitors: GDH-TPI coupled enzymes | GDH-TPI coupled enzyme counterscreen, NADH absorbance | inhibition, % at 4.8 µM | hit rate 1.2% among 360,000
# 3CLpro inhibitor: SARS-CoV 3CLpro protease inhibition | P0C6X7 | recombinant SARS-CoV 3CLpro, quenched FRET peptide cleavage | inhibition, % at 6 µM | hit rate 0.14% among 290,000 | AID 1706; in the data active = inhibition above about 12%
# Numbers stand for hits; . = inactive; / = not tested or not shown; + = active, no number. Compounds with a hit are over-represented: about 4.7% of the library has one in this group of screens. Cut-off read from the data, not from the text of the source, unless noted: active = inhibition above about 30%; inactive = the rest.
SMILES,DUSP3 inh,RecA splice inh,Mtb FBA inh,CCHFV vOTU inh,GDH-TPI counter,3CLpro inhibitor
CNc1nc2c(C)cccn2c(=O)c1C=NCc1ccccc1,.,.,.,.,.,.
N#Cc1cc([N+](=O)[O-])ccc1NC(=O)COC(=O)CCC1CCCCC1,.,60,/,.,/,.
C(=N\N1CCOCC1)/c1ccsc1,57,.,.,.,.,.
Nc1nc(N)c2cc(S(=O)(=O)c3ccc4ccccc4c3)ccc2n1,/,/,.,.,.,/
O=c1c(O)c(-c2cc(O)c(O)c(O)c2)oc2cc(O)cc(O)c12,/,/,.,.,32,/
CCCS(=O)(=O)NC(=O)C1(C)CCN(C(=O)Cc2cccc3ccccc23)C1 (stereo unspecified),/,/,.,/,.,/
CCCCC[C@@H](C)N1C[C@H](COCc2ccccc2)Oc2cc(N3CC[C@@H](N(C)C)C3)ccc2S1(=O)=O,/,/,/,.,/,/
NC(N)=NN=C1CCC(c2ccccc2)CC1 (stereo unspecified),.,.,.,.,.,.
C/C(=N\NC(=O)c1ccc(NS(=O)(=O)c2cccs2)cc1)c1ccncc1,.,.,.,.,32,.
O=S(=O)(N/N=C1/CC(c2ccccc2)Oc2ccccc21)c1ccc(Br)cc1 (stereo unspecified),.,.,.,.,.,.
CCOC(=O)C1=C(C)NC(SC(C)=O)=NC1c1ccc(OC(C)=O)c(OC)c1 (stereo unspecified),.,.,.,.,36,.
C=CCNC(=O)c1cc(-c2cccnc2)nc2ccccc12,.,.,.,.,.,.
CCCc1c(C(=O)N/N=C/c2cccc3ccccc23)nnn1-c1nonc1N,.,.,.,.,32,.
CCOCCCNC(=O)C(NC(=O)c1ccccn1)c1ccc(C)cc1 (stereo unspecified),.,.,.,.,.,.
CCNS(=O)(=O)c1ccc(CCC(=O)Nc2ccc3c(c2)OCCO3)cc1,.,/,.,.,.,.
COCC(=O)Oc1cc(-c2ccc(C)cc2C)c(OC(=O)COC)c(-c2ccc(C)cc2C)c1,/,/,.,.,.,/
CC(C)C(=O)N[C@H]1[C@H](O)CCC[C@@]12C(=O)N(Cc1ccccc1)c1ccccc12,/,/,/,.,/,/
CCC(C)NC(=O)c1cc2cc3ccc(OC)cc3nc2s1 (stereo unspecified),.,.,110,.,.,.
Cc1ccc([C@H]2C(C(=O)O)=CC[C@@H](c3cccc(Cl)c3)N2S(=O)(=O)c2ccc(C)cc2)cc1,/,/,.,.,.,/
CC(=O)Nc1ccc(S(=O)(=O)NN=c2sc3ccccc3n2C)cc1N,/,/,.,.,.,/
Cc1cccc(C(=O)OCC(=O)c2csc(N3CCCCC3)n2)c1[N+](=O)[O-],/,/,.,.,36,/
Cc1sc(NC(=O)c2ccco2)c(C(c2cccnc2)N2CCCC2)c1C (stereo unspecified),.,.,.,.,31,.
CCOc1cc(/C=C2/C(=N)N3N=C(CC)SC3=NC2=O)ccc1OC(=O)c1ccco1,.,.,.,.,.,.
Cc1c(O)ccc2c(CC(=O)N[C@@H](Cc3ccccc3)C(=O)O)cc(=O)oc12,.,.,164.8,.,.,.
c1ccc(-c2nc3ccccc3c3nc4ccccc4n23)cc1,50.8,.,.,.,.,.
SMILES,DUSP3 inh,RecA splice inh,Mtb FBA inh,CCHFV vOTU inh,GDH-TPI counter,3CLpro inhibitor
CCOC(=O)[C@]12CCCC=C1N(Cc1ccccc1)C(=O)[C@H](CC(=O)NCc1cccc3ccccc13)C2,/,/,/,.,/,/
CN(C)c1ccc(C(=O)Nc2ccc(S(=O)(=O)Nc3nccs3)cc2)cc1,.,.,.,.,38,.
CCOC(=O)C(CC)n1cnc2c(nnn2-c2cccc(OC)c2)c1=O (stereo unspecified),53,.,.,.,.,.
O=C(O)c1cccc(Cn2c(Cl)c(/C=N/NC(=O)c3ccccc3Cl)sc2=O)c1,.,.,.,.,41,.
N#CC(c1ccc(O)cc1)N1CCN(C(C#N)c2ccc(O)cc2)CC1 (stereo unspecified),/,/,.,.,82.1,/
CC1=C[C@@H]2[C@H]3C(=O)N(Cc4ccccc4)C(=O)[C@H]3[C@@H]1[C@@H]1O[C@@]3(C(=O)N(C)c4ccccc43)C3=C(CCCC3=O)N21,/,/,/,.,/,/
COC(=O)C1=CNC=C(C(=O)OC)C1c1ccc(C(=O)OC)cc1,.,.,115,.,.,.
Cc1cccc(Cl)c1-n1nnnc1C1(C)CSCC(=O)N1Cc1ccc(F)cc1 (stereo unspecified),/,/,/,.,/,/
Cc1nn(-c2ccc(Cl)cc2)c(Cl)c1/C=N/NC(=O)c1ccc(NS(=O)(=O)c2cccs2)cc1,/,.,.,.,32.1,/
CCCCNC(=O)c1c(C)cc(=O)oc1C,.,.,.,.,33,.
CCC1CCCCN1CCCNC(=O)Cn1cc2c(n1)-c1c(oc(C(=O)N3CCCC3)c1C)CC2 (stereo unspecified),56,.,.,.,.,.
COc1ccc(N2CCN(C3CCCN(Cc4ccc(F)cc4Cl)C3)CC2)cc1 (stereo unspecified),51,.,.,.,.,.
COc1cc(/C=N/NC(=S)NCCN2CCOCC2)ccc1O,.,.,.,.,48,.
COc1ccccc1Oc1nc(C)c(C(C)=O)cc1C#N,.,.,.,.,.,.
Cc1ccc(NC(=O)c2cccc(S(=O)(=O)Nc3c(C)n(C)n(-c4ccccc4)c3=O)c2)cc1C,/,/,/,.,/,/
Cn1c(CC(=O)Nc2ccccc2Cl)nnc1SCC(=O)Nc1nncs1,.,.,.,.,.,.
O=C(NC1CC(=O)N(c2ccc3c(c2)OCCO3)C1)N1CCCCC1 (stereo unspecified),/,.,.,.,.,/
N=c1oc2cc(O)ccc2cc1C(=O)Nc1nc2ccccc2s1,.,.,+,.,.,.
Cc1[nH]c2ccccc2c1CC(=O)Nc1ccc(Oc2cccnc2)cc1,/,/,/,.,/,/
CC1(CC(=O)N/N=C/c2ccc(-c3ccc(Cl)cc3)o2)OCCO1,.,.,.,.,54.6,.
Cc1ccc(N(C)S(=O)(=O)c2cccc(C(=O)NCC(c3cccs3)N3CCOCC3)c2)cc1 (stereo unspecified),/,.,.,.,.,/
COc1ccc(OC)c(NC(=O)c2nc(S(=O)(=O)Cc3ccccc3)ncc2Cl)c1,.,.,.,.,.,.
CCC(C)[C@H](NC(=O)N1CC(=O)Nc2ccccc21)C(=O)Nc1nccs1 (stereo partly specified),52.5,.,.,.,.,.
CCOC(=O)c1ccc(-c2ccc3ncnc(NCc4csc(C)n4)c3c2)o1,/,/,+,.,37,/
Nc1cc(Cl)nc(N/N=C/c2ccc([N+](=O)[O-])cc2)n1,.,.,.,.,33,.
SMILES,DUSP3 inh,RecA splice inh,Mtb FBA inh,CCHFV vOTU inh,GDH-TPI counter,3CLpro inhibitor
COC(=O)[C@@]12C[C@@H](CC(=O)NCc3ccc(C)o3)C(=O)N(Cc3cccc4ccccc34)C1=CCC(C)(C)C2,/,/,/,.,/,/
COc1ccc(/C=N\NC(=O)Cc2cccs2)c(OC)c1OC,/,/,/,.,/,/
Cn1nnnc1SCc1cn2cccnc2n1,.,.,122.2,.,.,.
CCN(Cc1ccc2c(c1)OCCO2)C(=O)CSc1nc(C)nc2sc(C)c(C)c12,/,/,.,.,.,/
CCN(c1ccccc1)S(=O)(=O)c1ccc(NC(=O)c2nc(S(C)(=O)=O)ncc2Cl)cc1,.,.,.,/,.,.
O=C(NCCN1CCOCC1)c1cc([N+](=O)[O-])ccc1Cl,50,.,.,.,.,.
